Source: PubChem BioAssay (NCI)
This is part of a sample that, as a whole, favours compounds with a hit. Of some 83,000 tested, about 20% had one in any assay.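 How to read the values: 0–100, growth inhibition (40 = 60% inhibited); 0, no net growth; -100 to 0, cell death (-40 = 40% of starting cells died; -100 = all dead).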 Activity calls are given as the source filed them. The calls were made as follows: active = growth percent below 10; inactive = the rest.

Legend:
Experiment in all cases: NCI-60 one-dose screen, 48 h (100 = growth as untreated, 0 = no growth, -100 = all killed)
Details in all cases: 10 µM unless noted
NCI-H23 lung = system: NCI-H23 lung
NCI-H226 lung = system: NCI-H226 lung
NCI-H322M lung = system: NCI-H322M lung
HOP-62 NSCLC = system: HOP-62 NSCLC
NCI-H460 lung = system: NCI-H460 lung
NCI-H522 lung = system: NCI-H522 lung
A549/ATCC NSCLC = system: A549/ATCC NSCLC
786-0 renal = system: 786-0 renal
COLO 205 colon = system: COLO 205 colon
DU-145 prostate = system: DU-145 prostate
K-562 leukemia = system: K-562 leukemia
MALME-3M melanoma = system: MALME-3M melanoma
MDA-MB-231 breast = system: MDA-MB-231 breast
SF-268 CNS = system: SF-268 CNS
SF-295 CNS = system: SF-295 CNS
SF-539 CNS = system: SF-539 CNS
UACC-257 melanoma = system: UACC-257 melanoma
M14 melanoma = system: M14 melanoma
HCT-15 colon = system: HCT-15 colon
RXF 393 renal = system: RXF 393 renal

Measured: growth

O=C(/C(=N/O)S(=O)(=O)c1ccccc1)c1cccs1
inactive: NCI-H23 lung 94.2% | NCI-H226 lung 102% | NCI-H322M lung 111% | HOP-62 NSCLC 94.4% | NCI-H460 lung 102% | NCI-H522 lung 143% | A549/ATCC NSCLC 106% | 786-0 renal 99.8% | COLO 205 colon 104% | DU-145 prostate 115% | K-562 leukemia 93.1% | MALME-3M melanoma 106% | MDA-MB-231 breast 109% | SF-268 CNS 106% | SF-295 CNS 104% | SF-539 CNS 109% | UACC-257 melanoma 106% | M14 melanoma 105% | HCT-15 colon 105%

NS(=O)(=O)c1ccc(NC2=C(Cl)C(=O)c3ccccc3C2=O)cc1
inactive: NCI-H23 lung 80.9% | NCI-H226 lung 61.9% | NCI-H322M lung 113% | HOP-62 NSCLC 102% | NCI-H460 lung 116% | NCI-H522 lung 70.1% | A549/ATCC NSCLC 112% | 786-0 renal 104% | COLO 205 colon 95.2% | DU-145 prostate 142% | K-562 leukemia 18.6% | MALME-3M melanoma 135% | MDA-MB-231 breast 79.7% | SF-268 CNS 118% | SF-295 CNS 111% | SF-539 CNS 89.6% | UACC-257 melanoma 92.5% | M14 melanoma 99.9% | HCT-15 colon 46.5%

CCOc1cc(C(C)(C)C)ccc1C1=N[C@H](c2ccc(Cl)cc2)[C@H](c2ccc(Cl)cc2)N1C(=O)N1CCN(CC#Cc2cccc3c2CN([C@@H]2CCC(=O)NC2=O)C3=O)CC1
inactive: NCI-H23 lung 77% | HOP-62 NSCLC 40.7% | NCI-H460 lung 24.2% | NCI-H522 lung 39.3% | A549/ATCC NSCLC 24.8% | 786-0 renal 43.8% | DU-145 prostate 57.1% | K-562 leukemia 24.5% | SF-268 CNS 39.9% | SF-295 CNS 35.1% | SF-539 CNS 70.3% | UACC-257 melanoma 42.6%
active: NCI-H226 lung -17.3% | NCI-H322M lung 9.35% | COLO 205 colon 8.66% | MALME-3M melanoma -32.9% | MDA-MB-231 breast -15.5% | HCT-15 colon 2.53%

COc1ccc(/C=N\Nc2ccc([N+](=O)[O-])cn2)cc1OC
inactive: NCI-H23 lung 88.4% | NCI-H226 lung 34.7% | NCI-H322M lung 10.8% | HOP-62 NSCLC 25.4% | NCI-H522 lung 47.9% | A549/ATCC NSCLC 30.3% | 786-0 renal 10.2% | COLO 205 colon 67.5% | DU-145 prostate 73.7% | K-562 leukemia 93.7% | RXF 393 renal 51.6% | SF-268 CNS 73.3% | SF-295 CNS 35.4% | SF-539 CNS 32.1% | UACC-257 melanoma 67.6% | M14 melanoma 110% | HCT-15 colon 95.8%
active: NCI-H460 lung 1.43% | MDA-MB-231 breast -0.447%

COc1ccc(-c2cc(Cc3cccs3)c(=O)n(Cn3cncn3)n2)cc1
inactive: NCI-H23 lung 102% | NCI-H226 lung 96.3% | NCI-H322M lung 100% | HOP-62 NSCLC 110% | NCI-H460 lung 112% | NCI-H522 lung 91.6% | A549/ATCC NSCLC 97.3% | 786-0 renal 104% | COLO 205 colon 117% | DU-145 prostate 124% | K-562 leukemia 98.3% | MDA-MB-231 breast 87.5% | RXF 393 renal 110% | SF-268 CNS 110% | SF-295 CNS 98.9% | SF-539 CNS 101% | UACC-257 melanoma 105% | M14 melanoma 107% | HCT-15 colon 101%

COc1cc(/C=C2\COc3ccc(O)c(O)c3C2=O)cc(OC)c1
active: HOP-62 NSCLC 2.74% | NCI-H522 lung -42.1% | 786-0 renal -29.4% | DU-145 prostate 9.48% | K-562 leukemia -0.232% | MALME-3M melanoma -59.4% | MDA-MB-231 breast -37.1% | SF-539 CNS -70.1% | UACC-257 melanoma 6.52% | HCT-15 colon -24.1%
inactive: NCI-H23 lung 49.1% | NCI-H226 lung 68.3% | NCI-H322M lung 29.2% | NCI-H460 lung 10.5% | A549/ATCC NSCLC 24.6% | COLO 205 colon 32.5% | SF-268 CNS 11% | SF-295 CNS 80.3%

CCCCCCCCCCCCCCCCN=C(CC(=O)O)C(=O)O
inactive: NCI-H23 lung 103% | NCI-H226 lung 99.4% | NCI-H322M lung 91.7% | HOP-62 NSCLC 106% | NCI-H460 lung 82.7% | NCI-H522 lung 87.5% | A549/ATCC NSCLC 96.1% | 786-0 renal 95.4% | COLO 205 colon 97.9% | DU-145 prostate 78.8% | K-562 leukemia 80.6% | MALME-3M melanoma 111% | RXF 393 renal 101% | SF-268 CNS 103% | SF-295 CNS 103% | SF-539 CNS 125% | UACC-257 melanoma 114% | M14 melanoma 95.8% | HCT-15 colon 102%

O=C1CC(=O)N(c2ccccc2)O1
inactive: NCI-H23 lung 108% | NCI-H226 lung 91.2% | NCI-H322M lung 108% | HOP-62 NSCLC 92.3% | NCI-H460 lung 111% | NCI-H522 lung 95.6% | A549/ATCC NSCLC 107% | 786-0 renal 105% | COLO 205 colon 92.3% | DU-145 prostate 105% | K-562 leukemia 111% | MDA-MB-231 breast 87.6% | RXF 393 renal 109% | SF-268 CNS 109% | SF-295 CNS 101% | SF-539 CNS 93.6% | UACC-257 melanoma 106% | M14 melanoma 99.9% | HCT-15 colon 102%

COc1ccc2nc(NC(=O)c3cc(-c4ccc(F)cc4)n4nc(-c5ccccc5)cc4n3)sc2c1
inactive: NCI-H23 lung 53.6% | NCI-H226 lung 84% | NCI-H322M lung 82.8% | HOP-62 NSCLC 61.4% | NCI-H460 lung 79.2% | NCI-H522 lung 95.8% | A549/ATCC NSCLC 77.1% | 786-0 renal 90.8% | COLO 205 colon 76.3% | DU-145 prostate 78.1% | K-562 leukemia 93.5% | MDA-MB-231 breast 72.8% | RXF 393 renal 118% | SF-295 CNS 61.6% | SF-539 CNS 66.6% | UACC-257 melanoma 80% | M14 melanoma 81.9% | HCT-15 colon 90%

Cc1cc([N+](=O)[O-])c(C)cc1C(=O)O
inactive: NCI-H23 lung 104% | NCI-H226 lung 99.8% | NCI-H322M lung 92.7% | HOP-62 NSCLC 103% | NCI-H460 lung 111% | NCI-H522 lung 96.1% | A549/ATCC NSCLC 108% | 786-0 renal 97% | COLO 205 colon 108% | DU-145 prostate 109% | MALME-3M melanoma 102% | MDA-MB-231 breast 110% | RXF 393 renal 112% | SF-268 CNS 99.8% | SF-295 CNS 96.9% | SF-539 CNS 98.5% | UACC-257 melanoma 105% | HCT-15 colon 97.3%

COc1cc(C(=O)/C=C/c2cccnc2Nc2ccccc2)cc(OC)c1OC
active: NCI-H23 lung -35.3% | NCI-H226 lung -96.2% | NCI-H322M lung 7.04% | HOP-62 NSCLC -74.2% | NCI-H460 lung -40.4% | NCI-H522 lung -68.7% | A549/ATCC NSCLC 2.67% | 786-0 renal -83.1% | COLO 205 colon -87.5% | DU-145 prostate -98.9% | MALME-3M melanoma -71.5% | MDA-MB-231 breast -61.1% | RXF 393 renal -97.4% | SF-268 CNS -81.1% | SF-539 CNS -54.8% | UACC-257 melanoma -88.2% | M14 melanoma -70% | HCT-15 colon -33.7%
inactive: SF-295 CNS 17.3%

COc1ccc(-c2nc3sccn3c2-c2ccnc(S(C)(=O)=O)n2)cc1
inactive: NCI-H23 lung 100% | NCI-H226 lung 90.4% | NCI-H322M lung 55.4% | HOP-62 NSCLC 78.7% | NCI-H460 lung 88.9% | NCI-H522 lung 26.7% | A549/ATCC NSCLC 105% | 786-0 renal 99.1% | COLO 205 colon 84.2% | DU-145 prostate 56.7% | MALME-3M melanoma 75.1% | MDA-MB-231 breast 84.3% | RXF 393 renal 97.5% | SF-268 CNS 95% | SF-295 CNS 74.9% | SF-539 CNS 109% | UACC-257 melanoma 111% | M14 melanoma 102% | HCT-15 colon 84.3%

O=C(Nc1nc(-c2ccccc2)cs1)c1cc(O)c(O)c(O)c1
inactive: NCI-H23 lung 59.6% | NCI-H226 lung 67.9% | NCI-H322M lung 69.1% | HOP-62 NSCLC 46.4% | NCI-H460 lung 34.7% | A549/ATCC NSCLC 46.2% | 786-0 renal 41.6% | COLO 205 colon 84.5% | DU-145 prostate 57.7% | K-562 leukemia 19.6% | MDA-MB-231 breast 44% | SF-268 CNS 43.7% | SF-295 CNS 58.5% | SF-539 CNS 42% | UACC-257 melanoma 80.9% | M14 melanoma 54.4% | HCT-15 colon 27.3%
active: NCI-H522 lung -29.4%

O=C(Nc1nc2ccccc2s1)c1cc(-c2ccc(F)cc2)n2nc(-c3ccccc3)cc2n1
inactive: NCI-H23 lung 68.7% | NCI-H226 lung 89.1% | NCI-H322M lung 60.1% | HOP-62 NSCLC 63.8% | NCI-H460 lung 29.3% | NCI-H522 lung 101% | A549/ATCC NSCLC 51.2% | 786-0 renal 11.7% | COLO 205 colon 65.2% | DU-145 prostate 89.1% | K-562 leukemia 59.1% | MDA-MB-231 breast 64.6% | RXF 393 renal 121% | SF-295 CNS 40.3% | SF-539 CNS 63.8% | UACC-257 melanoma 69% | M14 melanoma 79.2%

COc1ccc(-c2csc(NC(=O)c3cc(O)c(O)c(O)c3)n2)cc1
active: NCI-H522 lung -22.9%
inactive: NCI-H23 lung 78.5% | NCI-H226 lung 82.3% | NCI-H322M lung 76.9% | HOP-62 NSCLC 64.8% | NCI-H460 lung 53.7% | A549/ATCC NSCLC 58.6% | 786-0 renal 64.4% | COLO 205 colon 91.4% | DU-145 prostate 65.2% | K-562 leukemia 44.8% | MDA-MB-231 breast 56% | SF-268 CNS 54.5% | SF-295 CNS 73.4% | SF-539 CNS 62.7% | UACC-257 melanoma 87.3% | M14 melanoma 63.2% | HCT-15 colon 30.4%

C=CCOc1ccc2c(c1)CC[C@@H]1[C@@H]2CC[C@@]2(C)[C@H]1CC[C@]2(C)O
inactive: NCI-H23 lung 92.8% | NCI-H226 lung 104% | NCI-H322M lung 81.2% | HOP-62 NSCLC 109% | NCI-H460 lung 46.3% | NCI-H522 lung 60.3% | A549/ATCC NSCLC 80.3% | 786-0 renal 93.8% | COLO 205 colon 75.6% | DU-145 prostate 121% | MDA-MB-231 breast 64.7% | RXF 393 renal 106% | SF-268 CNS 85.7% | SF-295 CNS 94.8% | SF-539 CNS 76.5% | UACC-257 melanoma 53.9% | M14 melanoma 88.7% | HCT-15 colon 65.2%
active: K-562 leukemia 4.02%
